Assay results as given in PubChem BioAssay (NCI).
About 79,000 compounds went through this panel and 15% of them were active in at least one assay; those are over-represented in the sample as a whole. Values without a mark were called inactive. Active and inactive are the calls of the source. Rule as the data show it: active = growth inhibition above about 70%; inactive = the rest.

Experiment: NCI Yeast Anticancer Drug Screen. Data for the cln2 rad14 strain (AID 165);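 also: 0% = growth equal to vehicle treated cultures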
Conditions: S. cerevisiae cln2 rad14 strain, active compounds read high; at 50.0 µM unless noted
Summary of the method: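 Test compounds were added to cln2 rad14 yeast cultures; inhibition of growth was then determined by comparison with vehicle treatment.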

SMILES | growth inhibition
CCCCCCCCCCCC[N+](C)(C)C(C)Cc1ccccc1 (centres undefined) | 99.4% (active)
CCOC(OCC)N1C(=O)C2(C(OCC)OCC)CC3C(OC(=O)N3N)c3cccc1c32 (centres undefined) | -8.95%
CCCCCC(=O)NNC(=O)CCCCC | -4.95%
COc1cc(C(=O)O)cc(I)c1OC | -15.4%
CN(Cc1ccc2nc(N)nc(N)c2c1)c1ccc(C(=O)NC(CCC(=O)O)C(=O)O)cc1 (centres undefined) | 4.7%
COc1ccc(OC(C)C(=O)O)c2c(=O)ccccc12 (centres undefined) | 25.2%
O=P1(NC23CC4CC(CC(C4)C2)C3)OC(CCl)=NC1c1ccc(C2N=C(CCl)OP2(=O)NC23CC4CC(CC(C4)C2)C3)cc1 (centres undefined) | -12.8%
CCCCC/C(=N\c1nc[nH]c1C(N)=O)OCC | -7.1%
CC(C)c1ccc(/C(C(=O)O)=C(\O)C(=O)O)cc1 | 29.9%
O=C1CC(c2ccccc2)N1c1ccccc1 (centres undefined) | -20.6%
C=C(C)C(C(=O)OCC)C(=O)OCC | 10.5%
CO/C(=N\N=C\c1ccc(Cl)cc1Cl)c1ccncc1 | -23.4%
COc1ccc2[nH]c3c(C)c4c(c(C)c3c2c1)CN(C)C=C4 | 21.2%
O=C(O)C1CCc2ccccc21 (centres undefined) | -12.2%
C[N+]1(C)CCc2cc(O)c(O)cc2C1Cc1ccc(O)c(O)c1 (centres undefined) | 23.4%
CCc1c(CC)c(CC)c(CC)c(CC)c1CC | -39%
CCC1(CC)SC=C(C)NC1=O | -24.7%
CCOC(=O)c1cc2ccccc2cc1N=N | -2.7%
COc1ccc(COC(=O)Nc2ccc(Br)cc2)c(OC)c1 | -16.6%
Cc1ncc(CO)c(/C=N\OCc2cccc(Cl)c2)c1O | -1.95%
N#CCCC(CC#N)N1CCN(CCO)CC1 (centres undefined) | -21.2%
C/C(=N\NC(=O)c1ccncc1)c1cc(Cl)ccc1Cl | 8.15%
COC(=O)/C([O-])=C(\C(=O)OC)[n+]1cc(Br)cc2ccccc21 | -9.5%
CC1OC(O[C@H]2CC[C@]3(C)[C@H]4CC=C5[C@@H]6[C@@H](C)[C@H](C)CC[C@]6(C(=O)OC6OC(CO)C(O)C(O)C6O)CC[C@@]5(C(=O)O)[C@]4(C)CC[C@H]3C2(C)C)C(O)C(O)C1O (some centres undefined) | -29.5%

Experiment: NCI Yeast Anticancer Drug Screen. Data for the bub3 strain (AID 167)
Conditions: S. cerevisiae bub3 mutant strain, active compounds read high; at 50.0 µM unless noted
Summary of the method: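 In this screen, a yeast mutant lacking normal mitotic checkpoint function is challenged with compound. Relative growth versus vehicle gives the inhibition value.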

SMILES | growth inhibition
CC(=O)Nc1ccc(S(=O)(=O)O)c(OC(C)=O)c1 | 7.35%
CN(C)CCN1CC2Cc3ccccc3C1c1ccccc12 (centres undefined) | 43.4%
COc1cc(/C=N/NC(=O)c2ccccc2NC(=O)c2ccccc2)ccc1O | 37.7%
NC(=S)Cc1ccncc1 | 5.55%
COc1ccc2nc3cc(Cl)ccc3c(SCC(=O)Nc3ccccc3-c3ccccc3NC(=O)CSc3c4ccc(Cl)cc4nc4ccc(OC)cc34)c2c1 | 2.5%
COC1C(CO)OC(O)C(O)C1O (centres undefined) | -6.9%
CCNC(=O)Nc1cccc(C)n1 | 4.4%
CCCCCCCCCCCCC(C)O (centres undefined) | -21.1%
COc1ccc(C2=Nc3c(nc(OC)[nH]c3=O)NC(c3ccccc3)C2)cc1 (centres undefined) | -8.95%
CO[C@@H]1C2=CC=CC=C[C@H]2n2c(=O)n(-c3ccccc3)c(=O)n21 | -1.15%
CC1(C)OCC2OC3(c4nc(C#N)c(N)o4)OC(C)(C)OC3C2O1 (centres undefined) | -39.2%
O=C1C2CCC2C(=O)N1c1ccc2ccccc2c1 (centres undefined) | 12.6%
CC1(C)C2(Cl)C(Cl)=C(Cl)C13C(Cl)(c1ccc([N+](=O)[O-])cc1C1(Cl)C(Cl)(Cl)C4(Cl)C(Cl)=C(Cl)C13C4(C)C)C2(Cl)Cl (centres undefined) | -2.5%
CCCCCCCCCCCCCCCCNC(=O)C(=O)/C=C(\O)c1ccc(C)cc1 | 0.6%
NS(=O)(=O)c1ccc(N=Nc2ncccc2O)cc1 | -44%
O=C(O)C1(F)CC1(c1ccccc1)c1ccccc1 (centres undefined) | 5.6%
CCCCCCCCCCCC[N+](C)(C)C(C)Cc1ccccc1 (centres undefined) | 99.2% (active)
CCOC(OCC)N1C(=O)C2(C(OCC)OCC)CC3C(OC(=O)N3N)c3cccc1c32 (centres undefined) | -4.75%
CCCCCC(=O)NNC(=O)CCCCC | -21.8%
COc1cc(C(=O)O)cc(I)c1OC | -4.55%

SMILES | growth inhibition
CN(Cc1ccc2nc(N)nc(N)c2c1)c1ccc(C(=O)NC(CCC(=O)O)C(=O)O)cc1 (centres undefined) | -24.5%
COc1ccc(OC(C)C(=O)O)c2c(=O)ccccc12 (centres undefined) | 5.7%
O=P1(NC23CC4CC(CC(C4)C2)C3)OC(CCl)=NC1c1ccc(C2N=C(CCl)OP2(=O)NC23CC4CC(CC(C4)C2)C3)cc1 (centres undefined) | -35.1%
CCCCC/C(=N\c1nc[nH]c1C(N)=O)OCC | -27.8%
CC(C)c1ccc(/C(C(=O)O)=C(\O)C(=O)O)cc1 | -31.6%
O=C1CC(c2ccccc2)N1c1ccccc1 (centres undefined) | -10.9%
C=C(C)C(C(=O)OCC)C(=O)OCC | -21.8%
CO/C(=N\N=C\c1ccc(Cl)cc1Cl)c1ccncc1 | -27.8%
COc1ccc2[nH]c3c(C)c4c(c(C)c3c2c1)CN(C)C=C4 | 65.8%
O=C(O)C1CCc2ccccc21 (centres undefined) | -26.6%
C[N+]1(C)CCc2cc(O)c(O)cc2C1Cc1ccc(O)c(O)c1 (centres undefined) | -36.8%
CCc1c(CC)c(CC)c(CC)c(CC)c1CC | 1.05%
CCC1(CC)SC=C(C)NC1=O | -14.7%
CCOC(=O)c1cc2ccccc2cc1N=N | 23.2%
COc1ccc(COC(=O)Nc2ccc(Br)cc2)c(OC)c1 | 16.8%
Cc1ncc(CO)c(/C=N\OCc2cccc(Cl)c2)c1O | 17.1%
N#CCCC(CC#N)N1CCN(CCO)CC1 (centres undefined) | -0.95%
C/C(=N\NC(=O)c1ccncc1)c1cc(Cl)ccc1Cl | 0.35%
COC(=O)/C([O-])=C(\C(=O)OC)[n+]1cc(Br)cc2ccccc21 | 56.8%
CC1OC(O[C@H]2CC[C@]3(C)[C@H]4CC=C5[C@@H]6[C@@H](C)[C@H](C)CC[C@]6(C(=O)OC6OC(CO)C(O)C(O)C6O)CC[C@@]5(C(=O)O)[C@]4(C)CC[C@H]3C2(C)C)C(O)C(O)C1O (some centres undefined) | -23.2%
